Experimental data: PubChem BioAssay AID1508600 (Functional Genomics Laboratory (NCATS/FGL), 2020)
About 3,700 (7%) of roughly 53,000 sequences were called active. This is one part of a sample in which actives are shown more often than they occur.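 The calls were made as follows: active = gene knockdowns whose robust z-score for IL-1 alpha signal is at least 2 or at most -2, so actives lie on both sides; inactive = the rest.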

Assay: Components of the Cytosolic LPS Sensing Pathway: Gene Identification via Genome-wide siRNA Screen;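 also: robust z of the log signal after scaling to non-targeting control siRNA wells of the plate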
Settings: RAW264.7 macrophages, IL-1a HTRF, actives lie on both sides, screened at 100 nM (by protocol), cells primed 5 h with Pam3CSK4 first
How it was run: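 RAW264.7; siRNA 100 nM final, RNAiMAX, 48h 37 degrees C; Pam3CSK4 5 h; LipidA + TransIT-TKO 24 h; IL-1a HTRF; CellTiter-Glo viability; robust z vs negative-control median.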

z-score, active:
GGUUCCAUGUUCAGAAUUUTT against Alg9 2.04
GUCAGAUCUCAGAAUCAUGTT against Ercc6l2 -2.27
GAAGCAGAUACCAAAACAATT against Kir3dl1 -3.02
GGAUUUUGUCGGCAAGGCCTT against Ap5s1 -3.12
GGUGUGCAUCAAGCGACUGTT against Cacng6 2.1
GGACCAUUCUGGCUACUCATT against Ankrd34b -2.17
GCCACGAUAAUUCAGGAGUTT against Aurkc 2.27
GUUCCUCAGUAUGUUGCCATT against Olfr126 -2.85
GGAAAAGAAAGAUGUGACUTT against Trappc9 -2.55
GUAAGGUAUUCAGUGACCUTT against Olfml2a -2.23
GGAGUUUGGAACUUCCAACTT against Tcf21 2.79
GGCCUUGAAGGAGUAUGAGTT against Atp2a3 -2.62

z-score, inactive:
GCGACCUUAGACAUUUGCATT against Prkrip1 -0.652
GGCCUUAGAGAAAAUCUUUTT against Brd3 0.871
CCCAUGGUCACUUAUAUAUTT against Jarid2 0.109
GCUCUAGACAUAUGAGGCUTT against Wee2 -0.0864
GGUAGCUUAGAGGACUAACTT against Cidec -1.78
GGCGGAAAUCAAAGGAGGATT against Dnmt1 0.791
GGGUUUCCUACAGAGUACCTT against Amer3 -0.845
GGAAAAAGAUAGAACCAGATT against Larp1b -0.177
GAAGUUCAAUGGAGAAGACTT against Arl2 -0.825
GGCUGUUAGAGGAAGAGAUTT against Ube3b 1.64
GGACAAUUGAAUACCUAGATT against Hadha 0.151
GCCUGGUCUCACUAUGUAGTT against Hpvc2 0.129
GGUUGUUAGAGAUUUGACCTT against Kctd12 -0.208
GGAUGGUUUUCAUUUGCUUTT against Cd300ld -0.606
GGAUGCUUGUGGACCUGUGTT against Olfr1123 1.14
GGCCACUUGAGAACAUUCGTT against Nop10 0.331
GGUGUUCGAUGGACGUGAUTT against Bmp1 -0.183
GCUCUGGUUGCCAGUUAUGTT against Ddx49 0.903
GGUUGAGUUGGAUGACCUUTT against Lsm10 -1.91
GGAACAUUGACCAGAUAGUTT against Ankrd44 -1.44
GGGAACAAAAACAUAAAAGTT against Otub2 -1.17
GCAAUAGAAUCACAUAGGATT against Glyctk 1.35
CGGCAUUCAGAUUGUCUCUTT against Nup210 -1.22
GGUAUUAUGACUGUAAAGGTT against Endou 0.0412
CCAUAAAAACCAGAGAAAUTT against Plekhf2 -0.778
GGACAAGAAAAAGGAUUAGTT against Clptm1 -0.414
CCUGUGAAUACUUUCACUCTT against Bok 0.115
GGAGCUCUAAAAUUGACUUTT against Zfp92 1.17
GCAAUUAGUAUCUAUUACCTT against Txndc17 -0.448
GGGUAGGAAACAAACACAGTT against Cox11 -0.234
GGAUCACUUUUAGUUUUCUTT against C230013L11Rik -0.0242
GGAAUCAUCUUUGUGGAGATT against Nudt22 -0.733
GCUAUUUAGUUAGUUGUGUTT against Acbd3 0.334
GGCCUUGUUUUUAAGUAAATT against Atp12a -0.178
CCUGUCCAGGGUUUGACCATT against Man2c1 -1.12
GGUGGAAGCAAUUUUAAAUTT against Trpc7 0.384
GGUGUCUGGAGGGAGAUUUTT against Peli3 0.245
GGAACUUGUUUCAUAUCGUTT against Scfd1 0.839
GGAGAACCGUAACAACAACTT against Cacna1a 0.692
GGUAAUGGAAAUGAACAAATT against Zfp353-ps 0.381
GGAGGAACCCUCAUUUUAGTT against Prxl2c -0.897
GGUAUCAGACAGCUGUAACTT against Mptx1 0.359
